From PubChem BioAssay
The source made the active and inactive calls.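 The calls were made as follows, unless noted: active = inhibition above 20% together with a positive visual image hit; inconclusive = visual image hit but inhibition not above 20%; inactive = no visual image hit.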

Assays:
[1] = inhibitors of TNFa-induced NFkB p65 translocation, primary screen, imaging, HUVEC, MLSMR starter and 10KST1 sets (AID 438); conditions: HUVEC TNFa-induced p65 nuclear translocation; cell count: measured here: nuclei count (cytotoxicity indicator), at 2.08 µM; inhibition: at 2 µM, stronger effect = higher value, 0% TNFa-plus-vehicle, 100% no-TNFa wells;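 also: compound added about 3h40 before a 20 min TNFalpha stimulation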;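 as to inhibition: signal is the nuclear over cytoplasmic p65 intensity ratio per well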
[2] = inhibitors of mutant huntingtin aggregation, primary screen, imaging, exon1htt(103Q)mCFP cells, high-content imaging (AID 483;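 active = visual image review flags a hit and inhibition of aggregation exceeds 20%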;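 also: compound exposure lasted 3 days before fixation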;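 as to nuclei count: percent of the per-plate median nuclei count of sample wells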); conditions: exon1htt(103Q)mCFP cell line, aggregate imaging, at 2 µM; inhibition of aggregation: stronger effect = higher value; nuclei count: measured here: cell count, toxicity
[3] = inhibitors of E-selectin induction by TNFa, primary screen, imaging, HUVEC, immunofluorescence, MLSMR starter and 10KST1 sets (AID 487;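 active = visually confirmed hit in the image check and inhibition above 20%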;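 as to inhibition: signal is fraction of cell area covered by stained E-selectin grains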;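 as to nuclei count: 100% = median nuclei count of all wells on the same plate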); conditions: HUVEC TNFalpha-induced E-selectin immunofluorescence imaging, at 2 µM; inhibition: stronger effect = higher value; nuclei count: measured here: cell number, toxicity
[4] = biological target: Voltage-gated potassium channel subunit beta-2 (Rattus norvegicus) (UniProt P62483); assay: KvBeta enzyme negative modulators, primary screen, biochemical, NADPH fluorescence (AID 622;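 active = fluorescence slope higher than the sample average by over 3 SD, cut at about -0.22 in these data, passing the limit was not always enough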;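 also: slope of raw intensity against log time taken from 70 to 1610 s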); conditions: recombinant KvBeta, 4-cyanobenzaldehyde reduction, at 10 µM, stronger effect = higher value
Sequence of Voltage-gated potassium channel subunit beta-2 (Rattus norvegicus) (P62483 whole entry, looked up): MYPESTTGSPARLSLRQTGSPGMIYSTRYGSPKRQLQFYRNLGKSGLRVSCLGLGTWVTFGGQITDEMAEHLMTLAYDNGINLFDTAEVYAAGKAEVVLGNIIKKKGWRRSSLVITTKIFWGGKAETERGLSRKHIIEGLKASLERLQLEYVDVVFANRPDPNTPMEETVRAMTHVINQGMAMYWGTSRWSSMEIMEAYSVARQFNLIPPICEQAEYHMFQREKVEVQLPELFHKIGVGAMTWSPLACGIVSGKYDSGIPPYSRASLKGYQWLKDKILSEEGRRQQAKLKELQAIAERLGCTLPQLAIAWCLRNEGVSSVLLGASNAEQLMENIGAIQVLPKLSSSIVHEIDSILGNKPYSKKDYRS

[5] = biological target: Voltage-gated potassium channel subunit beta-2 (Rattus norvegicus) (UniProt P62483); assay: KvBeta positive modulators, primary screen, biochemical, NADPH fluorescence (AID 623;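 active = NADPH fluorescence slope more negative than the mean of all samples by about 3 SD, 99.7% confidence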;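 also: fluorescence intensity change per second fitted from 20 to 320 s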); conditions: Recombinant KvBeta, NADPH fluorescence decrease slope, 10 min; at 10 µM; stronger effect = lower value
[6] = biological target: Muscarinic acetylcholine receptor M4 (Homo sapiens) (UniProt P08173); assay: compounds altering M4/GIRK thallium flux, either direction, primary screen, M4 allosteric agonist project, cell-based, HEK293 M4/GIRK, BTC-AM (AID 625;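 active = fluorescence slope after compound addition differing from the mean of all tested samples at 99.7% confidence, mostly higher but some lower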;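 also: thallium influx through GIRK channels coupled to M4 in HEK293 cells with BTC-AM dye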); conditions: at 10 µM, actives lie on both sides
Sequence of Muscarinic acetylcholine receptor M4 (Homo sapiens) (P08173 whole entry, looked up): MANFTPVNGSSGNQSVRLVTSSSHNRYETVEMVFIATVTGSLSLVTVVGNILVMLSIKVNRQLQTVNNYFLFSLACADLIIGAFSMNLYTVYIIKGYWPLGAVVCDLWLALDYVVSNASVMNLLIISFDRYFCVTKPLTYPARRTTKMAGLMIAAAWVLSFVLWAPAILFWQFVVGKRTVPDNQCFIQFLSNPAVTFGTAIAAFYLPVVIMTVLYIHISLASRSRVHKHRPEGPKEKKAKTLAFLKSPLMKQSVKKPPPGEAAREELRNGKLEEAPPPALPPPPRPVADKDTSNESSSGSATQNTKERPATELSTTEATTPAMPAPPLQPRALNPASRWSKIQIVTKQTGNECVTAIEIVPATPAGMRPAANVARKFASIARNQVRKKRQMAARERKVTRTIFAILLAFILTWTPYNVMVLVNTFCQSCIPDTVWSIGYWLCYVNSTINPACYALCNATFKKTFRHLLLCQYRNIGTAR

[7] = inhibitors of Sendai virus-induced IRF3 signaling, primary screen, TLR/RLR signaling modifier project, cell-based, Sendai virus stimulus, luciferase, 10K MLSCN set (AID 602276;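 active = inhibition at or above 50% at 10 µM; inactive = inhibition below 50%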;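 also: firefly luciferase from ISG56 promoter only with Renilla not read in this screen; 0% = Sendai virus plus DMSO and 100% = medium plus DMSO without virus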); conditions: HEK293 RL24 IRF3 luciferase reporter, at 10 µM, stronger effect = higher value
[8] = inhibitors of poly I:C-induced TLR3 signaling, primary screen, cell-based, poly I:C stimulus, luciferase, 10K MLSCN set (AID 602277;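 active = inhibition of the reporter signal at or above 50%; inactive = inhibition below 50%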); conditions: HEK293-TLR3 RL24 IRF3 luciferase reporter, at 10 µM, stronger effect = higher value
[9] = biological target: Alpha-2C adrenergic receptor (Homo sapiens) (UniProt P18825); assay: modulators of alpha2C/GIRK thallium flux, primary screen, cell-based, HEK293 alpha2C/GIRK1/2 (AID 624;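 active = fluorescence slope after compound addition differing from the mean of all screened samples at 99.7% confidence, in either direction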;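 also: slope of fluorescence ratio to pre-addition baseline per second over 15 to 24 s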); conditions: thallium flux BTC fluorescence, at 10 µM, actives lie on both sides
Sequence of Alpha-2C adrenergic receptor (Homo sapiens) (P18825 whole entry, looked up): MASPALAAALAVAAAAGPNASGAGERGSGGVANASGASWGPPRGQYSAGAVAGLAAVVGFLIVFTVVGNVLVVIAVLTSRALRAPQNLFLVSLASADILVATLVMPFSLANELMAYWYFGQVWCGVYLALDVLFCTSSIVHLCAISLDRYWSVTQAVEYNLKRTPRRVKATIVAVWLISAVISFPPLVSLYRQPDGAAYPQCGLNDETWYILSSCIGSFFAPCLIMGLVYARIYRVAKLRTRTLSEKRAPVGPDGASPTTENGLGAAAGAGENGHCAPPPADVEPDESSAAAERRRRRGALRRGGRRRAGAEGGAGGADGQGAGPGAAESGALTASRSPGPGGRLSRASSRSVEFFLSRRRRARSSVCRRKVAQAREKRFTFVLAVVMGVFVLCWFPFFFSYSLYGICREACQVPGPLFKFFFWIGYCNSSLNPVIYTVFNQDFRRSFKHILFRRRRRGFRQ

Row | Compound | cell count [1] | inhibition [1] | inhibition of aggregation [2] | nuclei count [2] [%] | inhibition [3] | nuclei count [3] [%] | fluorescence slope [4] | NADPH fluorescence slope [5] | fluorescence slope [6] | inhibition [7] | inhibition [8] | slope [9]
1 | COC(=O)c1c(NC(=O)C2CC=CCC2C(=O)O)sc(C(N)=O)c1C (configuration not stated) | 654 | -2.4% (inactive) | 7.8% (inactive) | 96.4 | -10.1% (inactive) | 113 | -0.495 (inactive) | -4.4e-05 (inactive) | 0.00475 (inactive) | 0.24% (inactive) | 11% (inactive) | –
2 | N=c1c(C(=O)NCc2ccc(F)cc2)cc2c(=O)n3ccccc3nc2n1CCCN1CCOCC1 | 537 | 4.4% (inactive) | -26.3% (inactive) | 102 | -45.8% (inactive) | 122 | -0.374 (inactive) | -1e-05 (inactive) | – | – | 69.7% (active) | 0.00357 (inactive)
3 | Cc1cc(NC(=O)COc2ncnc3sc(C)c(C)c23)no1 | 418 | 1.3% (inactive) | -2.1% (inactive) | 100 | – | 153 | -0.568 (inactive) | -2.9e-05 (inactive) | 0.00692 (inactive) | 21% (inactive) | 21.4% (inactive) | –
4 | O=C1NC(c2ccccc2)(C(F)(F)F)SC2=NCCCN12 (configuration not stated) | 429 | 4.8% (inactive) | 12.3% (inactive) | 106 | – | 154 | -0.482 (inactive) | 4.2e-05 (inactive) | 0.00455 (inactive) | -6.22% (inactive) | -13.6% (inactive) | –
5 | COCC(=O)Nc1sc2c(c1C(=O)OC)CCC(C)C2 (configuration not stated) | 421 | 5.5% (inactive) | -7.6% (inactive) | 94.2 | -127% (inactive) | 126 | -0.471 (inactive) | -3.9e-05 (inactive) | 0.00475 (inactive) | 16.5% (inactive) | -17% (inactive) | –
6 | O=C1CS/C(=N\C(=O)N2c3ccccc3Sc3ccccc32)N1 | 373 | 8% (inactive) | 28.4% (inactive) | 87.6 | -22.3% (inactive) | 128 | -0.523 (inactive) | -5.6e-05 (inactive) | 0.00677 (inactive) | 12% (inactive) | 27.5% (inactive) | –
7 | COC(=O)c1c(C(=O)OC)n(CCCN)c2ccc(C)cc12 | 434 | 10.9% (inactive) | 1.8% (inactive) | 100 | – | 152 | -0.495 (inactive) | -7.5e-06 (inactive) | 0.00606 (inactive) | 20.6% (inactive) | 34% (inactive) | –
8 | O=C(O)CC(C(=O)OCCOc1ccccc1)N1CCOCC1 (configuration not stated) | 504 | 6.4% (inactive) | – | – | -77.1% (inactive) | 109 | – | – | – | – | – | –
9 | O=C(CN1C(=O)CCSc2ccccc21)Nc1ccc2c(c1)OCO2 | 700 | -1.6% (inactive) | 31.4% (inactive) | 91.2 | -215% (inactive) | 111 | -0.474 (inactive) | -2.4e-05 (inactive) | 0.00631 (inactive) | 12.5% (inactive) | 23.4% (inactive) | –
10 | COc1ccccc1OCCn1c(=O)sc2ccccc21 | 478 | 9.8% (inactive) | -14.7% (inactive) | 90.3 | – | 152 | -0.477 (inactive) | 1.7e-05 (inactive) | 0.0055 (inactive) | 1.53% (inactive) | 6.17% (inactive) | –
11 | Cc1cc(S(=O)(=O)n2cnc3ccccc32)c(C)cc1Cl | 449 | -11.9% (inactive) | 25.3% (inactive) | 78 | 8% (inactive) | 113 | -0.473 (inactive) | 1.7e-06 (inactive) | 0.00564 (inactive) | 1.42% (inactive) | 14.8% (inactive) | –
12 | COc1ccccc1C(=O)Nc1c2c(nn1-c1cccc(C)c1C)CS(=O)(=O)C2 | 335 | -6.6% (inactive) | -7% (inactive) | 79.5 | -51.3% (inactive) | 106 | -0.492 (inactive) | -4.5e-06 (inactive) | 0.00519 (inactive) | 14.2% (inactive) | 19.1% (inactive) | –
13 | O=C(NCc1ccco1)c1cc2n(n1)C(C(F)(F)F)CC(c1ccc(F)cc1)N2 (configuration not stated) | 405 | 6.5% (inactive) | -12.7% (inactive) | 109 | 8.6% (inactive) | 103 | -0.557 (inactive) | -7.3e-06 (inactive) | 0.00537 (inactive) | 3.11% (inactive) | 12.1% (inactive) | –
14 | COc1ccc(N2CCN(c3oc(COc4ccccc4)nc3C#N)CC2)cc1 | 449 | 9.4% (inactive) | -7.4% (inactive) | 102 | – | 155 | -0.602 (inactive) | -9.8e-06 (inactive) | 0.00622 (inactive) | 10.1% (inactive) | 3.38% (inactive) | –
15 | CC1CCN(C(=S)c2ccccc2O)CC1 | 713 | -2.9% (inactive) | 7.3% (inactive) | 98.7 | -144% (inactive) | 121 | -0.536 (inactive) | -5.2e-05 (inactive) | 0.0045 (inactive) | 24.9% (inactive) | 34.5% (inactive) | –
16 | COc1cc(Cn2c(C(=O)O)cc3sccc32)cc(OC)c1OC | 434 | 8.6% (inactive) | 2.5% (inactive) | 98.8 | – | 140 | -0.562 (inactive) | -0.000122 (inactive) | 0.00343 (inactive) | 14.9% (inactive) | 20.9% (inactive) | –
17 | COc1cccc(-c2cc(C(=O)Nc3cc(OC)c(OC)c(OC)c3)no2)c1 | 461 | -4.5% (inactive) | 1.1% (inactive) | 55.1 | -12.3% (inactive) | 97.2 | -0.511 (inactive) | -4.5e-05 (inactive) | – | – | -2.13% (inactive) | 0.00712 (inactive)
18 | CCOCCCNC(=O)CCNS(=O)(=O)c1ccc(C)cc1 | 547 | -15% (inactive) | -10.7% (inactive) | 90.3 | – | – | -0.411 (inactive) | -3.1e-05 (inactive) | – | -17.9% (inactive) | 22.8% (inactive) | 0.00305 (inactive)
19 | O=c1c2ccccc2nnn1CSc1nc2cc(Cl)ccc2c(=O)n1Cc1ccco1 | 386 | 12.2% (inactive) | 7.5% (inactive) | 76 | -101% (inactive) | 113 | -0.56 (inactive) | -5e-05 (inactive) | 0.00813 (inactive) | -18.1% (inactive) | -12.2% (inactive) | –
20 | COc1ccc(OCc2nc(N)nc(Nc3cccc(C)c3C)n2)cc1 | 369 | 3.3% (inactive) | -10.8% (inactive) | 102 | – | – | -0.446 (inactive) | -1e-06 (inactive) | – | 4.49% (inactive) | 29% (inactive) | 0.00333 (inactive)
21 | Nc1nc(C(=O)N2CCOCC2)nn1S(=O)(=O)c1ccc(Cl)cc1 | 177 | 23.2% (active) | -3.7% (inactive) | 103 | – | 145 | -0.59 (inactive) | -2.7e-05 (inactive) | 0.00923 (inactive) | 11% (inactive) | 15.9% (inactive) | –
22 | COC(=O)Cn1cc(C(=O)c2cccs2)c2ccccc21 | 220 | -21.4% (inactive) | 8.5% (inactive) | 82.9 | 4.3% (inactive) | 70.5 | -0.554 (inactive) | -3.7e-05 (inactive) | 0.00685 (inactive) | 14.1% (inactive) | 20.4% (inactive) | –
